Marburg entry inh – blocks Marburg virus binding to or entry into cells; Marburg virus pseudotyped entry inhibition, cell reporter; Potency, µM (series often up to 37.8 µM), inactives show at the highest dose activity change, negative = inhibition, hits mostly inhibitors; hit rate 1.8% among 300,000; calls by dose curve; tested in HEK293 cells; also: potency is read from the fitted curve at half-maximal effect
Lassa entry inh – blocks Lassa virus binding to or entry into cells | Lassa virus pseudotype entry inhibition, cell reporter | Potency, µM (series often up to 37.9 µM), for the others: at the top dose activity change, negative = inhibition, most hits filed as inhibitors | hit rate 1.2% among 300,000; calls by dose curve; tested in HEK293 cells; also: potency is read from the fitted curve at half-maximal effect; nearly all actives have a fitted effect of over 50% in size
HCMV antiviral – blocks human cytomegalovirus replication | HFF cells, HCMV-luciferase reporter, 72 h; active compounds read low | activity change, negative = inhibition, % at 57.5 µM | hit rate 4.5% among 410,000; in the data active = activity change below about -60%; inconclusive = no clear call, values can overlap the other calls; inactive = above about -39%
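Steps: HFFs plated, 16 h 37C; compounds added; HCMV-luciferase added to MOI 1 PFU/cell; 72 h 37C; OneGlo reagent, 5 min room temperature; luminescence read, normalized to controls.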
FMDV inh – antivirals against foot and mouth disease virus | FMDV antiviral cell-based qHTS | hit rate 1.2% among 410,000 | Potency, µM (titrated, usually from 57.9 µM), for the others: top-dose activity change, negative = inhibition, actives largely listed as inhibitors | AID 1159524; calls by dose curve; tested in HEK293T cells; also: read-out not given here; potency is read from the fitted curve at half-maximal effect; nearly all actives have a fitted effect of over 45% in size
An asterisk follows results filed as active; ? = inconclusive; · = not tested or not shown; ! = not active in a repeat; [ ] = another dose, or the depositor's remark. In the library only some 6.2% were active in any assay of this set; here they are far more common. % is scaled to controls: 0 for no effect and ±100 for the full control effect.

SMILES | Marburg entry inh | Lassa entry inh | HCMV antiviral | FMDV inh
CCCCOCCCNC(=O)C[C@@H]1C[C@@]2(C(=O)OC)CC(C)(C)CC=C2N(Cc2ccco2)C1=O | · | · | -31 | -23%
CC(=O)c1sc(NC(=O)C2(F)C(F)(F)C(F)(F)C(F)(F)C(F)(F)C2(F)F)nc1C | 2.6µM* | 1.6µM* | -98* | ·
CCc1ccc(N2C=C(C(=O)OC)C(c3cccc4ccccc34)C(C#N)=C2N)cc1 (centres undefined) | · | · | -101* | 47%
O=C(Nc1ccc2nc(N3CCOCC3)sc2c1)c1ccccc1 | · | · | 13 | 24%
O=C(CCS(=O)(=O)c1nc(-c2cccs2)cc(C(F)(F)F)n1)Nc1ccc(Br)cc1 | ? | -24%[46.1 µM] | -98* | 40µM*
N#Cc1cc(Oc2cccc3cccnc23)c(-n2nnc3ccccc32)cc1C#N | ? | ? | · | 16µM*
CC(=O)c1ccc(NC(=O)/C(=C\c2ccc(F)cc2)NC(=O)c2ccco2)cc1 | -2%[46.1 µM] | -1% | 15 | 0%
CCOc1cc(NC(=S)Nc2ccccc2)c(OCC)cc1NC(=O)c1ccc(OC)cc1 | ? | ? | -66* | 8%
COc1ccc(CNC(=O)CN2CCN(S(=O)(=O)c3c(C)c(C)cc(C)c3C)CC2)cc1OC | · | · | -11 | ?
Cc1ccc(F)cc1CNC(=O)c1cc(COc2ccc3ncccc3c2)on1 | ? | ? | -96* | 25µM*
CN(Cc1ccc2ccccc2c1)C(=O)c1ccc(C(F)(F)F)cc1 | 2%[46.1 µM] | 20%[46.1 µM] | -62* | -5%
O=C1C(c2ccncc2)=C(O)c2ccccc21 | 7.1µM* | 7.9µM* | 67 | 0%
CC(C)CN1C=C2C(=O)C(C)(OC(=O)CCc3ccccc3)C(=O)C=C2C=C1c1ccc(C#N)cc1 (centres undefined) | · | · | -11 | -1%
CCc1cccc(NC(=O)Cc2ccc(OC)c(OC)c2)c1 | ? | ? | -82* | ?
Cc1cc(C)cc(NC(=O)N2c3ccccc3NC(=O)CC2C)c1 (centres undefined) | 2%[46.1 µM] | -25% | -7 | -7%
COc1ccc(-c2n[nH]c(=S)n2/N=C/C=C\c2ccccc2OC)cc1 | -21% | ? | -1 | 10%
Cc1ccc(S(=O)(=O)ON2C(=O)c3ccccc3C2=O)c(C)c1 | ? | ? | -71* | ?
COC[C@H]1OC(=O)c2coc3c2[C@@]1(C)C1=C(C3=O)[C@H]2CCC(=O)[C@@]2(C)C[C@H]1OC(C)=O | 0.045µM* | · | · | ·
COc1ccc(-c2noc(CN(C(=O)c3ccc(OC(C)=O)cc3)C(C)C)n2)cc1OC | 0% | ? | 44 | -18%
O=C(Nc1nc(-c2ccc3ccccc3c2)cs1)C1CCN(S(=O)(=O)c2cccs2)CC1 | -2% | ? | -75* | ?
O=C(NCCc1csc(-c2ccc(Cl)cc2)n1)c1cccs1 | · | -24%[46.1 µM] | ? | 25µM*
O=C(N/N=C/c1cc(Br)c(Br)s1)c1ccncc1 | ? | 10µM* | -90* | 19%
Cc1ccc(C(=O)N2c3ccccc3OCC2C)cc1 (centres undefined) | · | · | -13 | -11%
CCOc1ccc(N2C(=O)/C(=C\c3cccs3)C(=O)NC2=S)cc1 | -29%[46.1 µM] | 3% | 38 | -92%
Cc1ccc2nc3c(c(Nc4ccc5c(c4)OCCO5)c2c1)CCC3 | ? | 14µM* | -66* | -44%
SMILES | Marburg entry inh | Lassa entry inh | HCMV antiviral | FMDV inh
Cc1oc(-c2ccc3c(c2)OCCO3)cc1C(=O)O | ? | 1.1µM* | -63* | 2.2µM*
CCCNC(=O)c1ccc(C)c(NC(=O)C2=C(C)OCCS2)c1 | 4%[46.1 µM] | 10%[46.1 µM] | -77* | -5%
Cc1ccc(C(=O)CC2(O)C(=O)N(Cc3ccccc3Cl)c3ccccc32)o1 (centres undefined) | -11% | -9% | -24 | -16%
COc1ccc(NC(=O)CCNC(=O)N2CC(=O)Nc3ccccc32)c(OC)c1 | 21%[46.1 µM] | -9%[46.1 µM] | 31 | 26%
O=C(N/N=C/c1cc(Br)cc(Br)c1O)c1ccncc1 | ? | ? | -22 | 17%
Cc1cc(/C=C\c2ccc3cc(N(C)C)ccc3[n+]2C)c(C)n1-c1ccccc1 | · | · | · | 20µM*
CN(CCc1ccccc1)C(=O)c1ccc(NC(=O)Cc2ccc(NC(=O)C3CCN(C(=O)CCc4ccccc4)CC3)cc2)cc1 | · | · | -88* | ?
COc1ccc(N(CC(=O)NCc2ccc(Cl)cc2)S(=O)(=O)c2c(C)n[nH]c2C)cc1 | · | · | ? | -17%
Cc1cc(NS(=O)(=O)c2ccc(NC(=O)CSc3nnc(-c4ccco4)n3C)cc2)nc(C)n1 | 3% | -3% | 13 | 16%
C/C(=N\NC(=O)c1c(C)nc2ccccn12)c1cccc([N+](=O)[O-])c1 | 3%[46.1 µM] | 9% | -26 | -20%
COCCCN1C(=O)c2[nH]nc(-c3ccccc3O)c2C1c1ccc(OCc2ccccc2)cc1 (centres undefined) | ? | ? | -96* | ?
CCn1c(SCC(=O)Nc2ccccc2)nnc1-c1cccs1 | · | · | ? | -9%
Cc1ccc2oc(C(=O)Nc3ccc(S(=O)(=O)N(C)c4ccccc4)cc3)cc(=O)c2c1 | 6%[46.1 µM] | 18%[46.1 µM] | -13 | -13%
CCOc1ccc(Oc2c(C)oc3cc(O)ccc3c2=O)cc1 | 4%[46.1 µM] | -3%[46.1 µM] | ? | -6%
Cc1cccc(N2C(N)=C(C#N)C(C#N)(C#N)C2c2ccccc2)c1 (centres undefined) | -25% | ? | -14 | 40µM*
CC1(C(=O)NS(=O)(=O)c2ccc(Br)cc2)CCN1C(=O)C1CCCCC1 (centres undefined) | · | · | -19 | -4%
COc1ccc(C(=O)Nc2sc3c(c2C#N)CCN(C(C)=O)C3)cc1 | ? | ? | -6 | 9%
Cc1nn(-c2ccc(Cl)cc2)c(=O)c2ccccc12 | 6% | ? | 117 | 32%
Nc1ccc(C#Cc2ccccc2)cc1 | -22% | 19% | -14 | 17%
COC(C(=O)Nc1ccc(S(=O)(=O)Nc2cccc3ccccc23)cc1)c1ccccc1 (centres undefined) | -20% | ? | -88* | 0%
C[C@@H]1CN([C@H](C)CO)S(=O)(=O)c2ccc(Br)cc2O[C@@H]1CN(C)Cc1ccc(-c2ccccc2)cc1 | · | · | -10 | -23%
COc1ccc(CNC(=O)/C=C/c2ccc3[nH]cc(CCN(C)C)c3c2)cc1 | 35µM*! | -14% | ? | 24%
O=C(CCS(=O)(=O)c1nc(-c2cccs2)cc(C(F)(F)F)n1)Nc1cc(Br)ccc1O | ? | ? | -100* | 14µM*
O=C(CSc1cccc2cccnc12)N/N=C/c1ccc(O)cc1 | · | · | 12 | -13%
Cc1ccc(C(=O)NC2CCCCCCC2)c(Cl)c1 | · | · | -79* | -46%
SMILES | Marburg entry inh | Lassa entry inh | HCMV antiviral | FMDV inh
O=C(NCCCN1CCOCC1)c1cc2c(s1)CSC2 | 3% | 0% | 11 | 10%
CCNC(=S)N(CCN(C)C)Cc1cc2cc(OCC)ccc2[nH]c1=O | -23% | 5% | 4 | 1%
OCC1(Cc2cccc(C(F)(F)F)c2)CCN(Cc2cc(F)cc(F)c2)CC1 | ? | ? | -62* | -9%
CCOC(=O)c1sc2nc(N3CCOCC3)c3c(c2c1N)CCC3 | -9% | -20% | -34 | 8%
COc1cc(/C=C2/SC(=O)N(CC(=O)N3CCCC3)C2=O)ccc1Oc1ccc([N+](=O)[O-])cn1 | -4% | 4% | ? | 32µM*
COC(=O)c1cc2oc(C)cc2n1Cc1ccc(Cl)cc1 | · | -12%[46.1 µM] | 33 | -4%
CCC(C)CCN1C(Nc2ccccc2)=NC[C@@H]1CC(C)C (some centres undefined) | · | · | -14 | -16%
OCCNc1nc(N2CCN(Cc3ccccc3)CC2)nc2ccccc12 | ? | 0% | 43 | -1%
